This is an account of results in PubChem BioAssay (NCATS).

Records with an inconclusive call do not appear. A call without a number means that no potency is given here. Unmarked numbers belong to inactive results. The source made the active and inactive calls. Calls come from the whole dose curve; as a rule, active = well fitted inhibition curve with a large enough effect; inconclusive = small, poorly fitted or top-dose-only effect; inactive = no such curve, though single readings can be large or run the other way. Where a SMILES comes first, the peptide text is derived from it. Bridges are numbered along the chain shown (N, C = ends). [ ]: non-standard residue; d: D form. The star is where a group is joined. X1 = CCC(C)C(N)C1=NC(C(=O)*)CS1; dOrn = NCCC[C@@H](N)C(=O)O
Potency is the fitted concentration of half-maximal effect.

This experiment is described as follows: Primary fluorescence-based thiol-reactive (MSTI) qHTS assay for identification of artifact compounds. (AID 1845221).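 For activity change, negative = thiol reactive: thiol-reactive compounds lower the probe fluorescence signal.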 Note: nearly all actives have a fitted effect of over 65% in size. The settings on record: MSTI thiol-reactivity probe, 1 h; series mostly up to 53.8 µM. The source says: PI: Alexander Tropsha Ph.D.
UNC Eshelman School of Pharmacy
University of North Carolina, Chapel Hill, North Carolina
Hits from high-throughput screening (HTS) of chemical libraries are often false positives due to their interference with the assay detection technology. In response to this problem, we generated the largest publicly available library of chemical liabilities and developed a free webtool to predict HTS artifacts, both of which are described herein. More specifically, we generated, curated, and integrated HTS datasets for thiol reactivity, redox activity, and luciferase (firefly and nano) activity. Using these curated datasets, we developed and validated several Quantitative Structure-Interference Relationship (QSIR) models to predict nuisance behavior. […] These models were employed for virtual profiling of the National Center for Advancing Translational Science's (NCATS) in-house library, and 256 compounds for each assay were selected for the experimental validation of nuisance behavior. The BA for these external predictions ranged from 58 to 78% for compounds within the applicability domains of the models. […] The models developed in this study, along with aggregation models previously developed by our group (SCAM Detective) were implemented in "Liability Predictor," an online tool which may be used as part of chemical library design or for triaging HTS hits. Both the models and the curated datasets are publicly available at https://liability.mml.unc.edu/.
SEQUENCE No. (e.g., 1, 2, 3, etc.); […] (e.g., Cells, Incubation, Reagent, etc.); VALUE; DESCRIPTION.
1; Reagent; 4 uL; […].
2; Compounds and control; 16 nL; Kalypsis pin tool (Wako USA) equipped with a 1536-well pin head.
4; Detection; Fluorescence, ViewLux microplate reader, 525 nm excitation, 598 nm emission.
NOTES (numbers refer to Sequence numbers above)
1. Assays determining (E)-2-(4-mercaptostyryl)-1,3,3-trimethyl-3H-indol-1-ium (MSTI) reactivity were performed as previously described in the literature with modifications for the quick identification of compounds reacting with thiol. In brief, 4 uL of MSTI or positive control Acetyl-MSTI (final concentrations of 4 uM and 4 uM, respectively) in assay buffer (2% DMSO in 1X PBS pH 7.4) was dispensed into all wells of a 1536-well assay plate (solid-bottom black plate; Greiner Bio One, Monroe, NC).
2. A Wako Pin-tool (Wako Automation, Richmond, VA) was used to transfer 16 nL of compounds (consisting of 7-plates in qHTS format, final concentration range 18.3 nM to 114 uM) or control MLS001163887 (final concentration range 1.22 nM to 40 uM).
3. Plates were centrifuged (121xg, 15 seconds) and incubated for 1 hour at room temperature protected from light.
4. Samples were read for fluorescence (Ex/Em = 525(20)/598(25) nm) on a ViewLux CCD imager (PerkinElmer). Data were normalized to Acetyl-MSTI (0% activity) and MSTI (100% activity) and the resulting percent inhibition data were fitted to a 4-parameter Hill equation using NCATS in-house software.
For orientation: Quantitative high-throughput screening tests each substance at several concentrations.
`COc1cc(-c2cccc(O)c2)cc2c1OCO2`: the Potency is 26.7 µM (active).

In the case of `C=C1CC2C3(C)C(O)CC(=O)C(C)(C)C3C(OC(C)=O)C(OC(C)=O)C2(C)C2C(=O)OC(C)(C(=O)OC)C(=O)C12C` (stereo not given), the Potency entry was “inactive”. The same measure, in the same setting: the result for `CC1C/C=C/C=C\CCCCC(O)C/C=C/C(=O)O1` (stereo not given) reads “inactive”; that for `C=C/C=C/[C@@H]1OC[C@H](/C=C/C=C/C)[C@H]1O`, “inactive”; that for `CC1(O)CCC2C(C(=O)O)=COC(OC3OC(CO)C(O)C(O)C3OC(=O)/C=C/c3ccc(O)cc3)C21` (stereo not given), 3.27 µM (active). Turning to `C[C@H]1CC[C@@]2(OC1)O[C@H]1CC3C4CC=C5C[C@H](O)C[C@@H](O[C@@H]6O[C@@H](C)[C@H](O)[C@@H](O)[C@H]6O[C@@H]6O[C@@H](C)[C@H](O)[C@@H](O)[C@H]6O)[C@]5(C)C4CC[C@]3(C)[C@H]1[C@@H]2C` (stereo not given in full), the Potency entry was “inactive”.

For the compound `O=C(O)c1ccc(CCCc2ccc(OCCc3ccc(F)cc3)cc2)o1`, the Potency entry is “inactive”. With `CC1(C)CC2C(O)C3=C(CC(C)(O)C2C1)C(=O)OC3O` (stereo not given), the Potency result was “inactive”. Same read-out and setting: the result for `CN1CCC(c2c[nH]c3ccc(NC(=O)c4ccc(F)cc4)cc23)CC1` reads “inactive”; that for `C/C=C/C=C/C(CC(=O)O)Nc1ccc(C=O)cc1` (stereo not given), 4.74 µM (active); that for `Cc1cn2c(N)c(Cl)cc(C(=O)NCC3CCN(CC(C)C)CC3)c2n1`, “inactive”. On to `COc1c2c(c(C)c3c1C(=O)OC3)OC1(C)CC(O)C3(O)C(C)(C)OC(=O)CCC3(C)C1C2` (stereo not given), for which the Potency result is “inactive”. On to `CCC1CC2C(C)=CC3CCCCC3C2(C)C2(OC(=O)C(C)(O)OC2=O)O1` (stereo not given), for which the Potency entry was “inactive”. For the compound `Clc1ccc(CN[C@H]2CCN(c3ncc(Br)cn3)C2)c(Cl)c1`, the Potency result is “inactive”.

For `O=C(NCc1ccc(OC(F)(F)F)cc1)C1c2ccccc2C(=O)N1C1CCOCC1` (stereo not given), the Potency entry was “inactive”. Regarding `C=C1CC23CCC4[C@@](C)(CCC[C@@]4(C)C(=O)O)C2CCC1C3` (stereo not given in full), the Potency entry was “inactive”. On the same count and under the same terms, the result for `N[C@H]1C[C@H]1c1ccc(-c2cccc(O)c2)cc1` reads “inactive”. Turning to `CCOC(=O)c1ccc(N(C)c2csc(-c3ccccc3)n2)cc1`, the Potency entry was “inactive”.

With `C[C@@H]1CC[C@]2(C)C3(C)CC[C@@]2(OC3=O)[C@@]12C[C@H](c1ccoc1)OC2=O`, the Potency result was “inactive”. Take `CC1(C)CC[C@]2(C(=O)O)CC[C@]3(C)C(=CCC4[C@@]5(C)CC[C@H](O[C@@H]6O[C@H](C(=O)O)[C@@H](O)[C@H](O)[C@H]6O)C(C)(CO)C5CC[C@]43C)C2C1` (stereo not given in full): the Potency result is “inactive”. For the compound `C/C(=C\CO)CC/C=C(\C)C(=O)O[C@H]1[C@H](OC2OC=C(C(=O)O)C3CCC(C)(O)C23)O[C@H](CO)[C@@H](O)[C@@H]1O` (stereo not given in full), the Potency is 11.6 µM (active). On the same count and under the same terms, the result for `CC(C)(O)C1=CCC23COC(C2)C(O)(C(=O)O)CCC13` (stereo not given) reads “inactive”; that for `Cc1coc2c1CC1OC1(C)CCC1OC1(C)C2` (stereo not given), “inactive”; that for `CC1CCC2(C)C(CC(O)C(O)C23CO3)C1(C)CCC1=CC(=O)OC1O` (stereo not given), “inactive”. Still for that read-out and setting: then `C[C@@H](Nc1cc(NS(=O)(=O)N2CCC2)nc(SCc2cccc(F)c2F)n1)[C@@H](O)CO`, with “inactive”; and `COC(=O)C1=C[C@@H](O)[C@@H](O)[C@H](O[C@@H]2O[C@H](COC(=O)/C=C/c3ccccc3)[C@@H](O)[C@H](O)[C@H]2O)C1`, with “inactive”; and `O=C(Nc1cccnn1)N1CCC(=Cc2cccc(Oc3ccc(C(F)(F)F)cn3)c2)CC1`, with “inactive”.

As to `C[C@]12CC[C@@H]3c4ccc(O[C@@H]5O[C@H](C(=O)O)[C@@H](O)[C@H](O)[C@H]5O)cc4CC[C@H]3[C@@H]1CCC2=O`, the Potency result is “inactive”. As for `COC(=O)C1=COC(O[C@@H]2O[C@H](CO)[C@@H](O)[C@H](O)[C@H]2O)/C(=C\COC(=O)c2ccc(OC3OC(CO)C(O)C(O)C3O)c(OC)c2)C1CC(=O)OCCc1ccc(O)cc1` (stereo not given in full), the activity change, negative = thiol reactive was 1.89% [at 11.5 µM]. Regarding `CCC(C)C(N)C1=NC(C(=O)N[C@@H](CC(C)C)C(=O)N[C@H](CCC(=O)O)C(=O)N[C@H](C(=O)N[C@H]2CCCCNC(=O)[C@H](CC(N)=O)NC(=O)[C@@H](CC(=O)O)NC(=O)[C@H](Cc3cnc[nH]3)NC(=O)[C@@H](Cc3ccccc3)NC(=O)[C@H]([C@@H](C)CC)NC(=O)[C@@H](CCCN)NC2=O)[C@@H](C)CC)CS1` (stereo not given in full) (X1-L[dE]IK[dOrn]I[dF]H[dD]N; lactam 4-C), the Potency result was “inactive”. Still for that read-out and setting: the result for `Nc1ccn([C@@H]2C(F)=C(CO)[C@@H](O)[C@H]2O)c(=O)n1` reads “inactive”; that for `O=C(c1ccccn1)c1cnn2c(-c3ccncc3)ccnc12`, “inactive”. For `CCC/C=C/C(=O)O[C@H]1CC(C)(C)CC2[C@]13[C@H](O)O[C@@]21CCC2[C@@]4(C)CC[C@H](O[C@@H]5O[C@H](C(=O)O)[C@@H](O)[C@H](O[C@@H]6O[C@H](CO)[C@H](O)[C@H](O)[C@H]6O[C@@H]6O[C@@H](C)[C@H](O)[C@@H](O)[C@H]6O[C@@H]6OC[C@](O)(CO)[C@H]6O)[C@H]5O[C@@H]5O[C@H](CO)[C@H](O)[C@H](O)[C@H]5O)C(C)(C)C4CC[C@@]2(C)[C@]1(C)C[C@H]3OC(C)=O` (stereo not given in full), the activity change, negative = thiol reactive is 179% [at 11.5 µM]. As to `COc1ccc2cc(OCC3(C(=O)O)CN(C(=O)c4ccc(F)cc4)C3)ccc2c1`, the Potency entry was “inactive”.

With `COC(=O)C1C(CC(C)=O)C=CC(O)C12Oc1cc(C)cc(O)c1C2=O` (stereo not given), the Potency was 5.85 µM (active). Regarding `COc1cc2c(Nc3ccc(Cl)c(Cl)c3F)ncnc2cc1OCC1C[C@@H]2CN(C)C[C@@H]2C1` (stereo not given in full), the Potency result was “inactive”. For the compound `C=C1C(O[C@@H]2O[C@H](CO)[C@@H](O)[C@H](O)[C@@H]2O)CC2C(C)(C)C(O)CCC2(C)C1CC/C(C)=C\CO` (stereo not given in full), the Potency result was “inactive”.

For `C=C1CC23CC1(O)CCC2C1=CC2OC(=O)C(C)(C2O)C1C3C(=O)O` (stereo not given), the Potency entry was “inactive”. For the compound `C[C@@H]1C[C@H]2[C@@H]3CCC4=CC(=O)C=C[C@]4(C)[C@@]3(F)[C@@H](O)C[C@]2(C)[C@@]1(O)C(=O)COP(=O)(O)O`, the Potency result was “inactive”.

Turning to `CC1=C(C)C(=O)OC(C(C)C2C(O)CC3C4C5OC5C5(O)CC(OC6OC(CO)C(O)C(O)C6O)CC(O)C5(C)C4CCC32C)C1` (stereo not given), the Potency entry was “inactive”.
